Results from PubChem BioAssay AID1671192 (National Center for Advancing Translational Sciences (NCATS), 2021).
Results filed as inconclusive are left out. Values without a mark were called inactive. Calls come from the whole dose curve; as a rule, active = well fitted curve in the direction sought with a large enough effect; inconclusive = small, poorly fitted or top-dose-only effect, or another doubt; inactive = no such curve, though single readings can be large or run the other way.

Target: Polyunsaturated fatty acid lipoxygenase ALOX15 (Homo sapiens) (UniProt P16050)
Sequence (P16050 whole entry, looked up): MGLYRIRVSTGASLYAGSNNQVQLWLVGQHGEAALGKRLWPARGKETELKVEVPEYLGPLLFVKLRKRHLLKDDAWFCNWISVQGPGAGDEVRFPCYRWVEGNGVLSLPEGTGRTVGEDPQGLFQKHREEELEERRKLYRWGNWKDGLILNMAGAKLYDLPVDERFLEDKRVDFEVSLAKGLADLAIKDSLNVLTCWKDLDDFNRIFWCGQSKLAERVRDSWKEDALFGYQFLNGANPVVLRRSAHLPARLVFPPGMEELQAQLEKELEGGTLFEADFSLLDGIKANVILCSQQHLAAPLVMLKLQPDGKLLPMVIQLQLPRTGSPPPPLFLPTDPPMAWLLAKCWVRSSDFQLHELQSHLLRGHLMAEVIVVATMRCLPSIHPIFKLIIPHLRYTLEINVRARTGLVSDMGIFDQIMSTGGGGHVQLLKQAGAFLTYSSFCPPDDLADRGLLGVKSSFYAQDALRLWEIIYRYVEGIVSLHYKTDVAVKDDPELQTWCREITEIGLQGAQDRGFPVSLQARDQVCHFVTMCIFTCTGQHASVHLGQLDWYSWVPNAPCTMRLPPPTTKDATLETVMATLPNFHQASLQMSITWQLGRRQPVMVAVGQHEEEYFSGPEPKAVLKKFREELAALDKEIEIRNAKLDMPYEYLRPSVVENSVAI
Experiment: Counterscreen qHTS for inhibitors of human arachidonate 12S-lipoxygenase (ALOX12): ALOX15 Assay; note: 0% is about no effect
Conditions: purified ALOX15 enzyme activity; series mostly up to 110 µM; activity change, negative = inhibition: at the top concentration
Description: Assay Provider: Theodore R. Holman Ph.D.
University of California, Santa Cruz, California
Human lipoxygenase 12hLO is a member of the closely related lipoxygenase family of enzymes which catalyze the site-specific oxidation of arachidonic acid to various hormone precursor molecules and as such is a candidate for drug development in a variety of disease areas, such as cancer and inflammation. Inhibition of 12hLO activity was screened by utilizing arachidonic acid as a substrate. The extent of hydroperoxide product formation was measured by a secondary chromogenic reaction in which xylenol orange (XO, Sigma-Aldrich, cat. number 39,818-7) reacts with the ferric ions produced from the reaction between the hydroperoxide and ferrous ions. The Fe (III)-XO complex is characterized with red-shifted absorbance at 560 nm. A purified preparation of human 12hLO was supplied by Dr. Holman laboratory, University of California, Santa Cruz.
An assay against arachidonate 15-lipoxygenase (ALOX15) was developed to assess selective inhibition against ALOX12. Desired compounds would show potent inhibition against ALOX12 and minimal to no inhibition against ALOX15.
SEQUENCE No. (e.g., 1, 2, 3, etc.); PARAMETER (e.g., Cells, Incubation, Reagent, etc.); VALUE; DESCRIPTION
1; Enzyme; 3 uL; 40 nM ALOX15 (15hLO-1) enzyme solution dispensed in 1536-well Greiner black, clear bottom plates.
2; Compound; 23 nL; compounds and controls were added.
3; Incubate; 15 min; room temperature.
4; Substrate; 1 uL; 50 uM arachidonic acid (final concentration).
5; Incubate; 30 min; room temperature.
6; Reagent; 4 uL; Fe-XO solution was added to each well.
8; Incubation; 30 min; room temperature
9; Detector; absorbance; Read 1 at 405 nm absorbance using ViewLux (PerkinElmer) CCD imager.
10; Detector; absorbance; Read 2 at 573 nm absorbance using ViewLux (PerkinElmer) CCD imager.
NOTES (numbers refer to sequence above)
1; 40 nM ALOX15 (final concentration) in buffer solution (25 mM Hepes, 0.01% Triton X-100, pH 7.5) was dispensed in columns 1, 2, 5 - 48. Column 1 is neutral (100% activity). Buffer only was dispensed in columns 3 and 4 as no enzyme negative controls. The plates were covered with metal lids with gas-exchange holes.
2; Compounds were pin transferred via a Kalypsys Pin Tool (Wako USA) in column 5 - 48. Control compound was transferred in column 2, titration of nordihydroguaiaretic acid (NDGA, Sigma-Aldrich, N5023) with top concentration of 10 mM in DMSO then 1:2 dilution in duplicate. Dilution factor of 23 nL into 4 uL final assay volume.
3; Covered assay plates were incubated for 15 min at room temperature.
4; Substrate was added to start the reaction; 50 uM arachidonic acid (Sigma-Aldrich, St. Louis, MO) was dispensed throughout the plate.
6; Chromogenic detection reagent solution (divalent iron/xylenol orange, Fe-XO) was added to each well: 200 uM xylenol orange, 300 uM ferrous ammonium sulfate prepared freshly in 50 mM sulfuric acid.
9, 10; Two absorbance readouts were obtained at 405 nm and at 573 nm using a ViewLux high-throughput CCD plate imager (PerkinElmer). The 573 to 405 (Read 2 / Read 1) absorbance ratio was used to compute reaction progress.

| SMILES | activity change, negative = inhibition |
| --- | --- |
| Cc1cc(C)cc(CN2CCC3(Cc4ccccc4CNC3=O)C2)c1 (stereo not given) | -8.12% [at 146 µM] |
| NC(C(=O)N1CCC2(CC1)CN(C(=O)Cc1cccc(Cl)c1)CCO2)c1ccccc1 (stereo not given) | -18.6% |
| CC1C=CC(C)N1c1ncnc2c1CN(C1CCNCC1)C(=O)CN2C (stereo not given) | 1.91% [at 146 µM] |
| COc1ccc(-c2nc(C3CC3)nc3c2CN(C(=O)c2ccccc2)CC3)cc1 | 3.82% |
| O=C1NC2(Cc3ccccc31)CN(C(=O)c1cccc3c1OC(F)(F)O3)C2 | -11.2% |
| CN1CC(=O)N(C2CCNCC2)Cc2c(NC3CCCCC3O)ncnc21 (stereo not given) | -2.53% |
| COc1ccc(CCNc2ncnc3c2CN(C2CCCNC2)C(=O)CN3C)cc1 (stereo not given) | -23% |
| CN(C)C(=O)N1CCCC(c2nnc3n2CCNC3)C1 (stereo not given) | -25.6% [at 146 µM] |
| O=Cc1ccc(-c2ccc(F)cc2)cc1 | -22.6% [at 233 µM] |
| O=C(N1CCCC1)N1CCn2c(nnc2-c2cncc(Br)c2)C1 | -11.1% |
| Cc1cc(C(=O)NCc2cccs2)c2c(C3CCNC3)noc2n1 (stereo not given) | -7.35% [at 146 µM] |
| NCCCC(=O)N1CCC2(CC1)CC(NC(=O)CN)c1ccccc12 (stereo not given) | -21% |
| O=Cc1ccc(-c2cccc(O)c2)cc1 | -2.91% [at 233 µM] |
| CC(=O)NCCC(=O)N1Cc2ccccc2CC2(CCCN2CCc2ccc(C)cc2)C1 (stereo not given) | 12.2% |
| CCCC(=O)N1Cc2ccccc2CC2(CCCCN2Cc2ccccn2)C1 (stereo not given) | 47.5% |
| NCC(=O)N1Cc2ccccc2CC12CCCN(C(=O)c1ccccc1)C2 (stereo not given) | 3.09% |
| Fc1ccc(CN2CC(Oc3ccc4c(c3)OCO4)C2)cc1 | 6.88% [at 146 µM] |
| O=C(c1ccc(Cl)cc1)N1CC2(CCN(Cc3ccc(Cl)cc3)C2)Cc2ccccc21 (stereo not given) | -15.9% |
| O=C(Nc1ccccc1)N1CCC(c2nnc3n2CCNC3)CC1 | -2.9% |
| N#Cc1ccc(CN2CC(Oc3ccc(F)cc3F)C2)cc1 | -20.1% [at 146 µM] |

| SMILES | activity change, negative = inhibition |
| --- | --- |
| Cc1cc(C(=O)NC2CC2)c2c(C3CCNCC3)noc2n1 | -15.2% [at 146 µM] |
| COc1ccc(F)cc1-c1ccccc1C=O | -5.08% [at 146 µM] |
| COc1ccccc1NC1CN(C(=O)OC(C)(C)C)C1 | -12.5% [at 146 µM] |
| COc1ccc(CNc2ncnc3c2CN(C2CCNCC2)C(=O)CN3C)cc1 | -36.3% |
| O=c1[nH]c(C2CCCN(Cc3cccc(-c4cccs4)c3)C2)nc2ccc(F)cc12 (stereo not given) | -23% |
| O=C1c2ccccc2CN1C1CCN(Cc2ccc(C(F)(F)F)cc2)CC1 | -7.82% |
| O=C1NCc2ccccc2CC12CCN(Cc1ccnc3ccccc13)CC2 | -17.8% |
| O=C(c1ccccc1F)N1CCC2(C1)C(=O)N(c1ccccc1)c1ccccc12 (stereo not given) | 12.5% |
| CN1CC(=O)N(C2CCCNCC2)Cc2c1ncnc2N1CCSCC1 (stereo not given) | 4.09% |
| CN1CC(=O)N(C2CCCNCC2)Cc2c1ncnc2N1CCN(c2ccccn2)CC1 (stereo not given) | -0.605% |
| CC(C)c1nc2c(c(-c3ccc(Cl)cc3)n1)CCN(CC1CCCCC1)CC2 | -16.6% |
| CC1CCCN(c2ncnc3c2CN(C2CCCNCC2)C(=O)CN3C)C1 (stereo not given) | -9.24% |
| c1ccc2c(c1)COC1(CCNC1)CN2CC1CCCC1 (stereo not given) | 0.378% [at 146 µM] |
| CCN1CCCC2(Cc3ccccc3CN(C(=O)c3ccccc3)C2)C1 (stereo not given) | -13.9% [at 146 µM] |
| COc1cc(OC(F)(F)F)ccc1C(=O)NCc1nnc2n1C(C(=O)O)CC2 (stereo not given) | -7.17% |
| CCc1ccc(S(=O)(=O)c2nnn3c2nc(NCc2ccc(F)cc2)c2ccccc23)cc1 | -5.83% |
| O=C(NC1CC1)c1cc(-c2ccccc2C(F)(F)F)nc2onc(C3CCNC3)c12 (stereo not given) | -18.1% |
| Cn1nc(C2CCCN2)c2c(C(=O)NCc3cccs3)cc(C3CC3)nc21 (stereo not given) | 2.68% |
| Cn1nc(C2CCNC2)c2c(C(=O)NC3CC3)cc(C3CC3)nc21 (stereo not given) | -0.11% [at 146 µM] |
| CN1CC(=O)N(C2CCCNCC2)Cc2c1ncnc2N1CCCC(F)C1 (stereo not given) | 2.56% |
